Test results published in PubChem BioAssay AID687016 (The Scripps Research Institute Molecular Screening Center, 2013).
In all, about 370,000 compounds went through this assay and about 2,800 (0.76%) were called active. Shown is part of a subset that was picked to be rich in actives. Unmarked numbers belong to inactive results. Rule as the data show it: active = inhibition above about 21%; inactive = the rest.

What follows are molecules tested against E3 ubiquitin-protein ligase UHRF1 (Homo sapiens) (UniProt Q96T88) (assay: blockers of UHRF1 binding to methyl-oligo – biochemical, TR-FRET, human UHRF1, single concentration, counter-screen for MBD2 inhibitor project, primary screen (AID 687016;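 also: UHRF1 SRA domain binding a hemimethylated CpG hairpin DNA probe; 0% = median of test compound wells and 100% = reference inhibitor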)). Details: UHRF1 binding to methylated oligo, at 4.4 µM, hits give high values.
Chain of E3 ubiquitin-protein ligase UHRF1 (Homo sapiens) (Q96T88 whole entry, looked up, the tested form may be a part): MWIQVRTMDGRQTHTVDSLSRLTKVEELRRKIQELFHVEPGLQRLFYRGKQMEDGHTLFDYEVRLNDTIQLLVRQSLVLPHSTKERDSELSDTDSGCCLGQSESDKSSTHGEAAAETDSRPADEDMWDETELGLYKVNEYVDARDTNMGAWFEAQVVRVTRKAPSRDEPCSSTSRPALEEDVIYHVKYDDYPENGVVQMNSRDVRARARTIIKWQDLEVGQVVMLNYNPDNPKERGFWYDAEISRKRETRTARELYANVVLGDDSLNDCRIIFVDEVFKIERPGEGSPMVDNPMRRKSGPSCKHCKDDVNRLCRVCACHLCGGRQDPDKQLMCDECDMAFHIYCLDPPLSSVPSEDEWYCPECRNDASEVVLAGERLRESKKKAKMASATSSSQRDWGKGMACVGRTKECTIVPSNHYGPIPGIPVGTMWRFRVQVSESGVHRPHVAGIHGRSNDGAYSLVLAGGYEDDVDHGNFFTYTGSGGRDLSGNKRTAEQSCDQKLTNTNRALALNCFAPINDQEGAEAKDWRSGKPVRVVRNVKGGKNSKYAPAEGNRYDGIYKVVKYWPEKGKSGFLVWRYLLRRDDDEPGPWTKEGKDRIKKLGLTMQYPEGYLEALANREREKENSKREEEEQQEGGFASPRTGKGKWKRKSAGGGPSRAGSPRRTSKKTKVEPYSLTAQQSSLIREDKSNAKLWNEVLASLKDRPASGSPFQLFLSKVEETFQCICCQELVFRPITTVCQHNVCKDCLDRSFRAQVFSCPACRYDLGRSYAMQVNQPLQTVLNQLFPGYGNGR

Compound | inhibition
C=CC1=C(C(=O)O)N2C(=O)[C@@H](NC(=O)/C(=N/OCC(=O)O)c3csc(N)n3)[C@H]2SC1 | 93.7% (active)
COc1nc(N(C)C)nc(N2CC(=O)N(CCNS(=O)(=O)c3ccc(C)cc3)C2=N)n1 | 22.6% (active)
COc1ccc2c(c1)CN1CN(CCc3ccccc3)S(=O)(=O)CC21 (stereo unspecified) | -5.7%
Cc1cc(C(=O)OCC(=O)N2C(C)CCCC2C)c2ccccc2n1 (stereo unspecified) | 1.46%
CCCN(CCC)C(=S)Nc1cc(C(=O)OC)ccc1C(=O)OC | 20.9% (active)
CCOc1ccc(C(C)=O)cc1COC(=O)CN1C(=O)NC2(CCCC2)C1=O | 2.29%
OCc1ccc(-c2ccccc2)c(-c2ccccc2)c1 | -1.66%
C=CCOc1ccc(/C=C/C(=O)OC(C)C(=O)Nc2ccc(NC(C)=O)cc2)cc1 (stereo unspecified) | 0.2%
CC(C)c1ccc(C(=O)OC2CCOC2=O)cc1 (stereo unspecified) | 0.68%
COC(=O)C1CN(CC(C)C)CCS(=O)(=O)N1Cc1ccc(F)cc1 (stereo unspecified) | 0.32%
Nn1c(SCC(=O)N2c3ccccc3Sc3ccccc32)nnc1-c1n[nH]c2c1CCC2 | 2%
O=C1CC(c2ccc3c(c2)OCO3)N=C2N(CC3CC3)C/C(=C/c3ccccc3)N12 (stereo unspecified) | -0.7%
COCCOC(=O)C1=C(C)NC(=O)NC1c1cc2c(cc1Br)OCO2 (stereo unspecified) | 0.79%
Cc1cc(C)nc(NC(=S)N2CCN(c3ccc(C(F)(F)F)cn3)CC2)c1 | -0.11%
O=C(NCCc1c[nH]c2ccccc12)OCc1cn(-c2c(F)cccc2F)nn1 | -1.24%
Cc1ccc(C(=O)OCC(=O)NC2CCCCCCC2)cc1C | 0.37%
CC(=O)Oc1ccc2c(=O)oc(-c3ccc([N+](=O)[O-])cc3)nc2c1 | 20.8% (active)
CC(C)N1CCCCC(NC(=O)c2ccc3ccccc3c2)C1=O (stereo unspecified) | -2.66%
c1ccc(CNCc2ccc(CNCc3ccccc3)cc2)cc1 | -2.85%
N#Cc1ccccc1CN1C(=O)S/C(=C/c2cccn2-c2cccc(C(=O)O)c2)C1=O | 21.4% (active)
C=C(C)C1CC23C(=O)C4(C(=O)c5ccccc5)C[C@@]5(C)CCC(CC2C1(C)C)(C4=O)C35OC (stereo partly specified) | 0.2%
COc1ccc(S(=O)(=O)n2cnc3ccccc32)c(C)c1 | 1.22%
COC(=O)C1CN(CCc2ccccc2)CCS(=O)(=O)N1Cc1cccc(Cl)c1 (stereo unspecified) | 1.44%
CC(C)CNS(=O)(=O)CC1NCCc2ccccc21 (stereo unspecified) | 1.66%
CC(C)(C)C1C/C(=C/c2ccco2)C(=O)/C(=C/c2ccco2)C1 (stereo unspecified) | 99.5% (active)
Cc1ccc(S(=O)(=O)NC(C)C(=O)NCc2ccc(Cl)cc2)cc1 (stereo unspecified) | 0.66%

Compound | inhibition
Cc1noc(C)c1S(=O)(=O)N1CCCC(C(=O)Nc2nccs2)C1 (stereo unspecified) | -1.61%
O=C(O)c1cc(S(=O)(=O)NC2CCCc3ccccc32)ccc1O (stereo unspecified) | 26.4% (active)
COc1ccc2c(C(C)c3ccc(N)cc3)cn(C)c2c1 (stereo unspecified) | 3.85%
O=C(CCS(=O)(=O)c1ccccc1)Nc1ccc(Cl)c(Cl)c1 | 3.31%
CCCCN1C(=O)C(CC(=O)NCc2cccs2)CC(C(=O)N2CCOCC2)=C1C (stereo unspecified) | 22.9% (active)
CCN(CC)C(=O)CC[C@@H]1CC[C@]2(CCCN(S(=O)(=O)C3CCCCC3)C2)O1 | -0.55%
CNS(=O)(=O)c1cccc(C(=O)OCC(=O)N2c3ccccc3NC(=O)C2(C)C)c1 | 5.39%
COc1ccc(C2NC(=O)N(C)C(C)=C2[N+](=O)[O-])cc1 (stereo unspecified) | 0.56%
O=C(Nc1c(-c2ccccc2)nc2c(Br)cc(Br)cn12)c1ccco1 | 1.55%
COC1=C[C@H](C(=O)NCCNC(C)=O)[C@H](C)[C@@H](c2ccccc2)CC1=O | -3.81%
COC(=O)c1cccc(Cn2ccc3ccc(-c4ccc5ccn(C(=O)C6CCCCC6)c5c4)cc32)c1 | -1.71%
OC(c1ccccc1)C(CN1CCOCC1)c1ccccc1 (stereo unspecified) | -2.23%
COc1ccccc1C(=O)NC1CCCCN(C(C)C)C1=O (stereo unspecified) | 2.58%
COc1ccc(-n2c(SCC(=O)NC3CCCC3)nnc2-c2ccncc2)cc1 | 0.14%
CC(C)(C)OC(=O)NCc1cc(F)ccc1/C=C/S(=O)(=O)NCCc1ccccc1 | 0.11%
OCC(CO)(CO)NCc1ccc(-c2ccccc2)cc1 | 24.9% (active)
O=C(Nc1cccc(Cl)c1)OC1CC2CC1[C@H]1CCCCN1[C@H]2Cc1ccccc1 (stereo partly specified) | 0.5%
CCOC(=O)c1ccc2[nH]c(C)c(CN3CCN(C)CC3)c(=O)c2c1 | -2.6%
CCC(C)C(CO)NC(=O)/C=C/[C@H]1O[C@@H](n2cnc3c(NC(=O)c4ccccc4)ncnc32)[C@H](O)[C@@H]1O (stereo partly specified) | 19.7%
Cc1cccc(Cn2c(N3CCN(c4ccccc4)CC3)nc3c2c(=O)n(C)c(=O)n3C)c1 | 23.8% (active)
Cc1nc2ccc(C(=O)N3CCN(C(=O)C(C)(C)C)CC3)cc2n1C1CCCC1 | 0.45%
O=S1(=O)c2c(cccc2N2CCSCC2)Oc2ccccc2CN1Cc1cn(Cc2ccc(F)cc2)nn1 | 2.59%
C=CCn1c(SCC(N)=O)nnc1-c1ccccc1OC | -0.8%
Cc1ccc2nc3c(cc(C(=O)NCCc4ccccc4)c(=N)n3CC3CCCO3)c(=O)n2c1 (stereo unspecified) | -6.46%
COc1ccc(-n2c(SCC(=O)Nc3ccc(C)c(Cl)c3)nc3ccccc3c2=O)cc1 | 0.63%
